Inconclusive results are not listed. Calls of active or inactive are those of the source. Unless noted, calls come from the whole dose curve; as a rule, active = well fitted curve in the direction sought with a large enough effect in the repeat runs; inconclusive = weak or mixed curves; inactive = no such curve, though single readings can be large; an effect the other way counts as inactive or inconclusive.
Experiments:
[1] = qHTS assay to identify small molecule agonists of the sonic hedgehog signaling (Shh) pathway (AID 1259368; calls by dose curve;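 note: NIH/3T3-derived 3T3Gli1-Luc cells carrying a stable Gli1-driven firefly luciferase reporter; series mostly up to about 92 µM; nearly all actives have a fitted effect of over 15% in size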)
In short: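 Luminescence was read after 30 min at room temperature with luciferase reagent. Before that, 3T3Gli1-Luc cells (NIH/3T3 clone, stable Gli1-Luc reporter; 2,000/well) were exposed to compounds for 24 hr at 37C, 5% CO2, compounds being added 4 hr post-plating.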

[2] = target: Estrogen receptor beta (Homo sapiens) (UniProt Q92731); test: qHTS assay to identify small molecule agonists of the estrogen receptor beta (ER-beta) signaling pathway (AID 1259377; active = well fitted activation curve with a large enough effect in the signal ratio in the repeat runs, not every such curve was filed as active; the % refers to the signal ratio)
Estrogen receptor beta (Homo sapiens), sequence (Q92731 whole entry, looked up): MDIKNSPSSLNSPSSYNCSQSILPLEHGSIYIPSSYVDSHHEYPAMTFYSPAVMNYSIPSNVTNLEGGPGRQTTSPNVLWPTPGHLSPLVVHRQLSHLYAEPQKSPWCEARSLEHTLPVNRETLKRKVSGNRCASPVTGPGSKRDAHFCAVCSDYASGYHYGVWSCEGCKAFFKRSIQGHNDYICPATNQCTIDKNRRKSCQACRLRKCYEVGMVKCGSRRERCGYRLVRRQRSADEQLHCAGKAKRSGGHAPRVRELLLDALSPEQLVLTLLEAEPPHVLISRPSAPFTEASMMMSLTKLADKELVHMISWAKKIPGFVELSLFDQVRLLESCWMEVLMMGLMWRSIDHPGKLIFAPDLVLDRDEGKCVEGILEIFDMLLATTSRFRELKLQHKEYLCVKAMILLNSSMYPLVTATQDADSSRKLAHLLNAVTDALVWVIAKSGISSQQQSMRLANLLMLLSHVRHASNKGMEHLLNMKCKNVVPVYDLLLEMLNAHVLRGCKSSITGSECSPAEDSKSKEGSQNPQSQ
In short: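 Reporter cells (HEK293T, ER-beta-UAS-bla) receive compounds or DMSO after a 6 hr pre-incubation. They then incubate 16 hr at 37C/5% CO2, and fluorescence from LiveBLAzer B/G substrate is measured after 2 hours at room temperature.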

[3] = target: Estrogen receptor beta (Homo sapiens) (UniProt Q92731); test: qHTS assay to identify small molecule antagonists of the estrogen receptor beta (ER-beta) signaling pathway (AID 1259378; active = well fitted inhibition curve with a large enough effect in the signal ratio in the repeat runs, not every such curve was filed as active; the % refers to the signal ratio)
In short: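 Antagonist mode: compounds added to beta-lactamase reporter HEK293T ER-beta-UAS cells stimulated with E2 (1nM final), 16 hr at 37C. LiveBLAzer B/G FRET substrate, 2 hours room temperature, fluorescence read-out.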

[4] = qHTS assay to identify small molecule agonists of the androgen receptor (AR) signaling pathway in the presence of an antagonist - cell viability counter screen (AID 1259379);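 note: MDA-kb2 human breast cancer cells carrying an MMTV luciferase reporter; series mostly up to about 92 µM; nearly all actives have a fitted effect of over 25% in size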
In short: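 Cytotoxicity counter-screen run in the same wells as the nilutamide-challenged (3.0 µM final) AR agonist assay in MDA-kb2 cells. Compounds tested at 15 concentrations for 16 h, 37 °C without CO2; CellTiter-Fluor fluorescence read.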

[5] = qHTS assay to identify small molecule agonists of the estrogen receptor beta (ER-beta) signaling pathway - cell viability counter screen (AID 1259380); note: nearly all actives have a fitted effect of over 30% in size
In short: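 Cell viability counter screen: CellTiter-Glo luminescence (30 min, room temperature) measured in the same wells as the beta-lactamase readout, after 16 hr compound exposure at 37C of ER-beta-bla HEK293T cells in 2% charcoal-stripped FBS medium.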

[6] = target: Androgen receptor (Homo sapiens) (UniProt P10275); test: qHTS assay to identify small molecule agonists of the androgen receptor (AR) signaling pathway in the presence of an antagonist (AID 1259381; calls by dose curve; note: nearly all actives have a fitted effect of over 15% in size)
Androgen receptor (Homo sapiens), sequence (P10275 whole entry, looked up): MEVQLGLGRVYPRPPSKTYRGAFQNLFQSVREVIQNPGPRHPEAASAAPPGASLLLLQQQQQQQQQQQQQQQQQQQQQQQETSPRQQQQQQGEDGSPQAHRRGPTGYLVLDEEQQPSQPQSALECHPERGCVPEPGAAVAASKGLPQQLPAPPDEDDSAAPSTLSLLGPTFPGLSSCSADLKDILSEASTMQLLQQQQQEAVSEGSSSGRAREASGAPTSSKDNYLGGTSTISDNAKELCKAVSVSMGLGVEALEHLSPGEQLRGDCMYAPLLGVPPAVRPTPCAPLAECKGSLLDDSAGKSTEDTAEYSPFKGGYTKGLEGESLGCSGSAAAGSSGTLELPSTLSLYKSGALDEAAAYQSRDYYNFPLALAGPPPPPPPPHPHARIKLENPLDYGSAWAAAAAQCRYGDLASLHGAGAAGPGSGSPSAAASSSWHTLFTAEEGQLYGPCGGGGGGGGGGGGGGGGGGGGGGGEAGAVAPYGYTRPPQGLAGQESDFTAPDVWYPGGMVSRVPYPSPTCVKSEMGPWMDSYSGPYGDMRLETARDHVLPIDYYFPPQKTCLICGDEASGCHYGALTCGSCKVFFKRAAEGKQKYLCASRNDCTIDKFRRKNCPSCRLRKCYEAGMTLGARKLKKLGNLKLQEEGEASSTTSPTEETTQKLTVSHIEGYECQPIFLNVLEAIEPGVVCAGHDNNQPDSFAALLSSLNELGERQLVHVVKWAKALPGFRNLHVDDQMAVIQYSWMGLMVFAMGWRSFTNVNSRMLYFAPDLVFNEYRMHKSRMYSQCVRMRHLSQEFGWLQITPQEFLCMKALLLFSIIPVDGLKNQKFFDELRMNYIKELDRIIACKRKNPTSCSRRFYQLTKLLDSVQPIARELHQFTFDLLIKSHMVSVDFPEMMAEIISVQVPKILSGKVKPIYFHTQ
In short: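 Agonist-mode confirmation run against 3.0 uM final nilutamide: compounds titrated at 15 concentrations onto MDA-kb2 MMTV-luciferase reporter cells. Luminescence measured with ONE-Glo following 16 hr incubation, 37C, 0% CO2.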

[7] = qHTS assay to identify small molecule antagonists of the estrogen receptor beta (ER-beta) signaling pathway - cell viability counter screen (AID 1259382);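 note: HEK293T cells carrying ER-beta-UAS-bla reporter stimulated with estradiol; series mostly up to about 92 µM; nearly all actives have a fitted effect of over 55% in size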
In short: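 Cytotoxicity was measured in the same wells by CellTiter-Glo luminescence after 30 min at room temperature. Cells were ER-beta-bla HEK293T in charcoal-stripped serum, given compound together with 1 nM E2 and incubated 16 h at 37C.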

[8] = qHTS assay to identify small molecule agonists or antagonists of the thyroid stimulating hormone receptor (TSHR) signaling pathway - wild type cell line counter screen (AID 1259384; calls by dose curve)
In short: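 Counter screen in untransfected Hek293: compounds (15-point titration, triplicate) plus phosphodiesterase inhibitor Ro20-1724 added after 18 h plating; 30 min RT. Intracellular cAMP via competitive d2/cryptate immunoassay, 1 h incubation.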

[9] = target: Thyrotropin receptor (Homo sapiens) (UniProt P16473); test: qHTS assay to identify small molecule antagonists of the thyroid stimulating hormone receptor (TSHR) signaling pathway (AID 1259385; calls by dose curve; note: nearly all actives have a fitted effect of over 20% in size)
Thyrotropin receptor (Homo sapiens), sequence (P16473 whole entry, looked up): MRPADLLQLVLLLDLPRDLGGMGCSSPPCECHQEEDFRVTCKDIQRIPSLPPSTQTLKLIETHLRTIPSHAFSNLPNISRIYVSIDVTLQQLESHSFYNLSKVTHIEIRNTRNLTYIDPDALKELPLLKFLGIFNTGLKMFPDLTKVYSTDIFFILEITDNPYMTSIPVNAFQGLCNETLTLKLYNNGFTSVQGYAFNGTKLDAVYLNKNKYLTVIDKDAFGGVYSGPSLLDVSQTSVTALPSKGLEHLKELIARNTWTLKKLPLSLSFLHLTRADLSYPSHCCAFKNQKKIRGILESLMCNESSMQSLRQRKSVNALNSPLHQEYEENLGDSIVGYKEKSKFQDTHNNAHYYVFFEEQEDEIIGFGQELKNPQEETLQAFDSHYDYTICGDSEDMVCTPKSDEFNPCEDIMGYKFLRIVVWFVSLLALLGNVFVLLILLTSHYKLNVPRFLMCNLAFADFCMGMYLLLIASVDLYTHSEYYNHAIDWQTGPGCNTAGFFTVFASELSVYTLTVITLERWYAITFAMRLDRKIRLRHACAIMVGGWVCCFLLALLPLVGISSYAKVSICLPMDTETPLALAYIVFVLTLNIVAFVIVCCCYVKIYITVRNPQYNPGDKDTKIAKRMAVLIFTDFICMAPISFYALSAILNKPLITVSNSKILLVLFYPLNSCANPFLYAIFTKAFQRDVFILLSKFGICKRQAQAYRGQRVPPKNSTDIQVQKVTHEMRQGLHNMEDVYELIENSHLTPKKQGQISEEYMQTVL
In short: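 Antagonist mode: compound-treated TSHR-expressing HEK293 cells were stimulated with 1.5 ng/mL TSH (final) in presence of Ro20-1724 for 30 min at RT. HTRF cAMP detection after 1 h; each compound tested at 15 concentrations, triplicate.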

[10] = qHTS assay to identify small molecule agonists of the estrogen receptor alpha (ER-alpha) signaling pathway in the presence of an antagonist - cell viability counter screen (AID 1259386); note: series mostly up to about 92 µM; nearly all actives have a fitted effect of over 30% in size
In short: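 Compounds tested at 15 concentrations for 22 h at 37C alongside 10.0nM (final) ICI-182,780 antagonist, in VM7Luc4E2 cells grown in phenol red-free, charcoal-stripped medium. Viability read by CellTiter-Fluor fluorescence after 1 h reagent incubation.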

[11] = target: Progesterone receptor (Homo sapiens) (UniProt P06401); test: qHTS assay to identify small molecule agonists of the progesterone receptor (PR) signaling pathway (AID 1346784; calls by dose curve; note: nearly all actives have a fitted effect of over 30% in size)
Progesterone receptor (Homo sapiens), sequence (P06401 whole entry, looked up): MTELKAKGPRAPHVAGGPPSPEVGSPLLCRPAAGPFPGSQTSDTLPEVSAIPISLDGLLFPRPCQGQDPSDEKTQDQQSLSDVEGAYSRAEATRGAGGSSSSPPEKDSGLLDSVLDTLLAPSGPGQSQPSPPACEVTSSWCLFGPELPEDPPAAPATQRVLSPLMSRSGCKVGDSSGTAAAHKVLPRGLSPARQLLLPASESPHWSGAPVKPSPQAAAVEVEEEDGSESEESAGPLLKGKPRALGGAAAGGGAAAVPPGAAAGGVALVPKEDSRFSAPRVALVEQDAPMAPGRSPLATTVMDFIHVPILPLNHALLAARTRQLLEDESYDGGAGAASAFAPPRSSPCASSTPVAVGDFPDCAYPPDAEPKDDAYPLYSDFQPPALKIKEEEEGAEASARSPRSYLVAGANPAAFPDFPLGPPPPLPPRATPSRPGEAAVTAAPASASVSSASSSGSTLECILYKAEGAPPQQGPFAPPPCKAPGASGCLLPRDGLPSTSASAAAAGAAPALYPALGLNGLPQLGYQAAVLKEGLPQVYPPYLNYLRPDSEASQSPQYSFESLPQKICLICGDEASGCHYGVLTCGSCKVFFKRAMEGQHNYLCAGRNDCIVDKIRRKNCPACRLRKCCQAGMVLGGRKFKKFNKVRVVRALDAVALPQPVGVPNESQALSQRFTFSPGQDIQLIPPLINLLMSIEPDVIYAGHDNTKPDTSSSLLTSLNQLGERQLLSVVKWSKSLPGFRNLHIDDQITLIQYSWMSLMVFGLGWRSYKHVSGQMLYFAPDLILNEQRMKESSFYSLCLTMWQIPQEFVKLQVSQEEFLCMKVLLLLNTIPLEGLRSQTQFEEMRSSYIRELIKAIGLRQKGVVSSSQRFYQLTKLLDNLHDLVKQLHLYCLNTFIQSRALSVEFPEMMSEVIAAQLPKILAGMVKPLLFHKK
In short: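 Reporter assay, GripTite PR-UAS-bla HEK 293T cells: 16 hr exposure to DMSO-dissolved compounds at 37C, 5% CO2, in steroid-depleted (2% charcoal-stripped FBS) medium; beta-lactamase measured by FRET fluorescence.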

[12] = target: Progesterone receptor (Homo sapiens) (UniProt P06401); test: qHTS assay to identify small molecule antagonists of the progesterone receptor (PR) signaling pathway (AID 1346795; active = well fitted inhibition curve with a large enough effect in the signal ratio in the repeat runs, not every such curve was filed as active; the % refers to the signal ratio)
In short: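 Stimulus R5020 at 1 nM final; cells HEK293T PR-UAS-bla; medium with 2% charcoal-stripped FBS; compound exposure 16 hr at 37C, 5% CO2; detection by FRET beta-lactamase substrate, 2 hr, room temperature.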

[13] = qHTS assay to identify small molecule antagonists of the progesterone receptor (PR) signaling pathway - cell viability counter screen (AID 1346798); note: series mostly up to about 92 µM; nearly all actives have a fitted effect of over 50% in size
In short: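 In the same plates used for the beta-lactamase readout, cell viability of compound- and R5020-treated PR-UAS-bla HEK293T cells (16 hr, 37C) was assessed by CellTiter-Glo luminescence.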

[14] = qHTS assay to identify small molecule agonists of the progesterone receptor (PR) signaling pathway - cell viability counter screen (AID 1346799; calls by dose curve; note: nearly all actives have a fitted effect of over 45% in size)
In short: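 Multiplexed viability read: CellTiter-Glo luminescence, 30 min RT, following LiveBLAzer FRET measurement on PR-UAS-bla HEK293T cells exposed to compounds 16 hr.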

[15] = qHTS assay to identify small molecule antagonists of the TGF-beta/Smad signaling pathway - cell viability counter screen (AID 1346824); note: nearly all actives have a fitted effect of over 50% in size
In short: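 Cytotoxicity counter-screen run in the same wells as the beta-lactamase Smad reporter read: CellTiter-Glo luminescence after 30 min at room temperature. HEK 293T SBE-bla cells had 5 hr compound exposure at 37 C with TGF-beta1 (0.25 ng/mL stock).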

[16] = qHTS assay to identify small molecule agonists of the TGF-beta/Smad signaling pathway - cell viability counter screen (AID 1346829); note: top concentration of the series differs between compounds; nearly all actives have a fitted effect of over 45% in size
In short: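 HEK 293T SBE-bla line, 5 hr compound exposure at 37 C, multiplexed CellTiter-Glo viability read by luminescence.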

[17] = qHTS assay to identify small molecule agonists of the TGF-beta/Smad signaling pathway (AID 1346859; active = well fitted activation curve with a large enough effect in the signal ratio in the repeat runs, not every such curve was filed as active; the % refers to the signal ratio; note: series mostly up to about 77 µM)
In short: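 Screening used HEK 293T SBE-bla cells at 4,000/well. Test agents: 5 hr, 37 C. Detection: FRET substrate, 2 hr RT, then excitation 405 nm with emissions at 460 and 530 nm.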

[18] = target: Thyrotropin-releasing hormone receptor (Homo sapiens) (UniProt P34981); test: qHTS assay to identify small molecule antagonists of the thyrotropin-releasing hormone receptor (TRHR) signaling pathway (AID 1346877; active = well fitted inhibition curve with a large enough effect in the repeat runs, not every such curve was filed as active; note: series mostly up to about 51 µM)
Thyrotropin-releasing hormone receptor (Homo sapiens), sequence (P34981 whole entry, looked up): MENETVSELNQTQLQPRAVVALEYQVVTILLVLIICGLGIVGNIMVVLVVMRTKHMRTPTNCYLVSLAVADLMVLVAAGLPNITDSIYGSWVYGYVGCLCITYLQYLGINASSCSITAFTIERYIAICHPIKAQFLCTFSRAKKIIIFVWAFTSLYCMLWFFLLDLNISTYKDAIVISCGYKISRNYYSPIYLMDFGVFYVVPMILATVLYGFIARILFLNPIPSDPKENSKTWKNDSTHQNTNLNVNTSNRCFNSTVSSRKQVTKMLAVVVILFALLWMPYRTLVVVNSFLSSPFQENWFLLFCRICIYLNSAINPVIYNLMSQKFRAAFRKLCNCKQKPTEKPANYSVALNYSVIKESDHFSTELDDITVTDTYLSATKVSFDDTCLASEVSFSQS
In short: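 Antagonist mode: after a 5 min room-temperature compound exposure, cells were stimulated with 1 nM (final) TRH. Dye-loaded TRHR-HEK293 cells were used, and calcium-dependent fluorescence was followed for 3 min, with 15-point titrations run in triplicate.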

[19] = qHTS assay to identify small molecule antagonists of the sonic hedgehog signaling (Shh) pathway (AID 1259369; calls by dose curve; note: nearly all actives have a fitted effect of over 45% in size)
In short: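 Antagonist mode: compound added to 3T3 Gli1-Luc cells followed by conditioned-medium stimulation, 24 h at 37 C, 5% CO2. Inhibition taken as loss of Gli1-driven luciferase luminescence.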

[20] = target: Estrogen receptor (Homo sapiens) (UniProt P03372); test: qHTS assay to identify small molecule agonists of the estrogen receptor alpha (ER-alpha) signaling pathway in the presence of an antagonist (AID 1259383; calls by dose curve; note: top concentration of the series differs between compounds; nearly all actives have a fitted effect of over 15% in size)
Estrogen receptor (Homo sapiens), sequence (P03372 whole entry, looked up): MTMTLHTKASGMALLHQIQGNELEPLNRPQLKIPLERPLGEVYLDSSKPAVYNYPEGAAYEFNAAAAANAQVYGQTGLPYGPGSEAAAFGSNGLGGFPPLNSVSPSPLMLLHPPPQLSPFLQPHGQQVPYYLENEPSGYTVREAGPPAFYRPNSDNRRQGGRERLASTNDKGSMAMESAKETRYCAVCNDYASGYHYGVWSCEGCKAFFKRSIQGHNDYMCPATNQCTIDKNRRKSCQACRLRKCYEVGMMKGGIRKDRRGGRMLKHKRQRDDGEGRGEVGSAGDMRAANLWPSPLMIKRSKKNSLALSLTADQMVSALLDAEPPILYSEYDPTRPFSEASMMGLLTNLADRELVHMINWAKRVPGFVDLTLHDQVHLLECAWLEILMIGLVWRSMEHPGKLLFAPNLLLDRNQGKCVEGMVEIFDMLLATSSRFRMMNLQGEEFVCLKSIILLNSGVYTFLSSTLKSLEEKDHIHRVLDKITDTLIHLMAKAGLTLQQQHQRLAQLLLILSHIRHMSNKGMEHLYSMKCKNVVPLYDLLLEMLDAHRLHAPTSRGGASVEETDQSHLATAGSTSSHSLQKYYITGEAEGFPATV
In short: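 Agonist-mode confirmation run in the presence of 10.0nM (final) ICI-182,780 antagonist. The reporter was ERE-driven luciferase in VM7Luc4E2 cells, grown in charcoal-stripped serum. Cells were exposed to 15-concentration compound series for 22hr, then ONE-Glo luminescence was read.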

Measured: Potency

O=C(O)c1ccncc1
not listed: [19] | [20]
inactive: all other assays above

CCCCCCCCCCCCSC#N
not listed: [2] | [3] | [5] | [6] | [14] | [18]
inactive: all other assays above

CCc1ccc(C(=O)C(C)CN2CCCCC2)cc1 (stereo unspecified)
not listed: [2] | [3] | [4] | [6] | [8] | [20]
inactive: all other assays above

O=C(c1ccc(Cl)cc1)c1ccc(Cl)cc1
not listed: [16] | [19]
inactive: all other assays above

CCCCOc1ccc(N)cc1
not listed: [6] | [14] | [16] | [19] | [20]
inactive: all other assays above

CCCC1CCOC(C)S1 (stereo unspecified)
not listed: [19]
inactive: all other assays above

Sc1nc(S)nc(S)n1
not listed: [6] | [13] | [19] | [20]
inactive: all other assays above

COc1ccc(CN(CCN(C)C)c2ncccn2)cc1
not listed: [6] | [19] | [20]
inactive: all other assays above

— PubChem BioAssay (Tox21)
